Test results taken from PubChem BioAssay (EPA / NIEHS).
Results filed as inconclusive are left out. Active and inactive are the calls of the source. Rule for the calls, unless noted: active = hit-call score of the fitted dose curve at least 0.9, where 1 is the maximum; inconclusive = response in the unintended direction; inactive = score below 0.9.

Experiments:
[1] = TOX21_p53_BLA_p2_viability: Viability Assessment in the Tox21 HCT-116 p53 Agonism Beta-lactamase Assay, Phase 2 (AID 2283591);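 note: compound exposure lasted 16 h at 37 °C; actives lower the ATP signal meaning cytotoxicity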
Method in brief: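 HCT116 p53-bla cells, 4000/well, dosed after 5 h plating (217-fold dilution of DMSO stocks) and incubated 16 h at 37C. Viability taken as cellular ATP by CellTiter-Glo luminescence after 30 min RT; signal loss marks cytotoxicity.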

[2] = target: Cellular tumor antigen p53 (Homo sapiens) (UniProt P04637); assay: TOX21_p53_BLA_p2_ratio: Tox21 HCT-116 p53 Agonism Beta-lactamase Assay, Ratio, Phase 2 (AID 2283592)
Method in brief: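 In this cell-based reporter format, HCT116 cells were dosed with chemicals delivered from DMSO by 217-fold dilution and incubated 16 h at 37C. Emission at 460 and 530 nm after 2 h CCF4-AM loading provided the ratio, fitted upward versus DMSO.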

[3] = TOX21_p53_BLA_p3_viability: Viability Assessment in the Tox21 HCT-116 p53 Agonism Beta-lactamase Assay, Phase 3 (AID 2283593);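 note: cells exposed to compound for 16 h before reading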
Method in brief: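 HCT116 cells, 4000/well, dosed 5 h after plating by pin transfer (217-fold dilution from DMSO stock) and incubated 16 h at 37C, 5% CO2. Viability read as ATP luminescence with CellTiter-Glo after 30 min at room temperature.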

[4] = target: Cellular tumor antigen p53 (Homo sapiens) (UniProt P04637); assay: TOX21_p53_BLA_p3_ratio: Tox21 HCT-116 p53 Agonism Beta-lactamase Assay, Ratio, Phase 3 (AID 2283596)
Method in brief: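 HCT116 p53-bla cells (4000/well) given compound in DMSO (217-fold dilution) after 5 h, incubated 16 h at 37C. CCF4-AM substrate 2 h at room temperature; 460/530 nm emission ratio, gain fitted against DMSO.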

[5] = TOX21_p53_BLA_p4_viability: Viability Assessment in the Tox21 HCT-116 p53 Agonism Beta-lactamase Assay, Phase 4 (AID 2283597);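 note: hits lower the luminescence signal meaning cytotoxicity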
Method in brief: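 We seeded HCT116 p53 reporter cells at 4000/well and waited 5 h. We then added compounds in DMSO at a 217-fold dilution and incubated for 16 h. Viability was read as CellTiter-Glo luminescence after 30 min at RT.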

[6] = TOX21_p53_BLA_p5_viability: Viability Assessment in the Tox21 HCT-116 p53 Agonism Beta-lactamase Assay, Phase 5 (AID 2283600)
Method in brief: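 Compounds, pinned from DMSO at 217-fold dilution, were left on the cells for 16 h. The viability endpoint was ATP content measured by CellTiter-Glo luminescence, where falling signal reflects cytotoxicity.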

[7] = target: Cellular tumor antigen p53 (Homo sapiens) (UniProt P04637); assay: TOX21_p53_BLA_p4_ratio: Tox21 HCT-116 p53 Agonism Beta-lactamase Assay, Ratio, Phase 4 (AID 2283601)
Method in brief: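 HCT-116 p53 beta-lactamase reporter cells (4000/well) preincubated 5 h, then compound (217-fold dilution of DMSO stock) for 16 h at 37C. CCF4-AM substrate added 2 h at room temperature; 460/530 nm emission ratio fitted upward versus DMSO.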

[8] = CCTE_Harrill_HTTr_Viability_MCF7: CCTE's 6-hour Cell Viability Assessment for the High-Throughput Transcriptomics (HTTr) Platform, in MCF-7 cells cultured in DMEM + 10% fetal bovine serum, Harrill Lab (AID 2284010; active = hit-call score of the fitted dose curve at least 0.9, where 1 is the maximum; inactive = score below 0.9)
Method in brief: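 Membrane integrity was scored by high-content imaging of propidium iodide dye exclusion after a 6 h exposure across an eight-point dilution series. Data were fitted bidirectionally relative to DMSO as negative control and baseline.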

[9] = CCTE_Harrill_HTTr_Apoptosis_MCF7: CCTE's 6-hour Apoptosis Assessment for the High-Throughput Transcriptomics (HTTr) Platform, in MCF-7 cells cultured in DMEM + 10% fetal bovine serum, Harrill Lab (AID 2284011; active = hit-call score of the fitted dose curve at least 0.9, where 1 is the maximum; inactive = score below 0.9)
Method in brief: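 Read-out: CellEvent Caspase 3/7 Green signal by high content imaging, gain-of-signal indicating apoptosis. MCF-7 cells, DMEM + 10% FBS, eight-point dilution series, 6 h exposure. Curves fitted bidirectionally relative to DMSO negative control.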

[10] = CCTE_Harrill_HTTr_CellCount_MCF7: CCTE's Cell Proliferation Assessment for the High-Throughput Transcriptomics (HTTr) Platform, Harrill Lab (AID 2284012);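 note: cells exposed to compound for six hours; intended direction is loss of nuclei count meaning fewer cells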
Method in brief: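 MCF-7 cells were exposed for 6 h to an eight-point dilution series; Hoechst-labeled nuclei were counted by high content imaging. Curves were fitted bidirectionally against DMSO as negative control and baseline, with signal loss indicating reduced cell count.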

Measured: outcome

Cellular tumor antigen p53 (Homo sapiens), sequence (P04637 whole entry, looked up): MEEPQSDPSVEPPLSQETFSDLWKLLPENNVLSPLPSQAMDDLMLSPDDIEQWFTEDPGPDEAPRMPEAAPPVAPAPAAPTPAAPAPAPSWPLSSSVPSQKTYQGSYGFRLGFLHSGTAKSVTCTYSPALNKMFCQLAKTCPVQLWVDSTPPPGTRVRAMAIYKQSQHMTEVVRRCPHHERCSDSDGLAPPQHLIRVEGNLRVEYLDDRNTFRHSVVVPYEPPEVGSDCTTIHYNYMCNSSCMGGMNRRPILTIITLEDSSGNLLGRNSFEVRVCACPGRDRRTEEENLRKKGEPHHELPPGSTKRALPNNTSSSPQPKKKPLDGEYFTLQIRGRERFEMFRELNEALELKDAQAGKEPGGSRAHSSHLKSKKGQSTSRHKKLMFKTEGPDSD

CCn1cc(C(=O)O)c(=O)c2cc3c(cc21)OCO3
inactive: [1] | [2] | [3] | [4] | [5] | [6] | [7] | [8] | [9] | [10]
